In PubChem BioAssay (NCI):
This is part of a sample that, as a whole, favours compounds with a hit. Of some 79,000 tested, about 15% had one in any assay. Unmarked numbers belong to inactive results. Activity calls are given as the source filed them. Rule as the data show it: active = growth inhibition above about 70%; inactive = the rest.

Experiments:
[1] = NCI Yeast Anticancer Drug Screen. Data for the rad50 strain (AID 155);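 also: 0% = growth of vehicle-only cultures of the same strain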; settings: S. cerevisiae rad50 strain growth inhibition; at 50.0 µM; active compounds read high
Procedure, shortened: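 Cells are treated with compound, grown, and their growth is then scored against vehicle-only cultures of the same repair-deficient yeast strain.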

[2] = NCI Yeast Anticancer Drug Screen. Data for the mec2-1 strain (AID 157); settings: S. cerevisiae mec2-1 strain, at 50.0 µM, active compounds read high
Procedure, shortened: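 Growth inhibition is read against vehicle-treated controls after compound exposure of the mec2-1 yeast strain, which is defective in DNA damage repair or cell cycle control.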

[3] = NCI Yeast Anticancer Drug Screen. Data for the sgs1 mgt1 strain (AID 161);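 also: 0% = growth of cultures given vehicle only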; settings: S. cerevisiae sgs1 mgt1 strain, at 50.0 µM, active compounds read high
Procedure, shortened: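 Compounds are added to genetically altered yeast, and growth is compared with cultures given vehicle alone to give percent inhibition.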

[4] = NCI Yeast Anticancer Drug Screen. Data for the cln2 rad14 strain (AID 165);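 also: 0% = growth equal to vehicle treated cultures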; settings: S. cerevisiae cln2 rad14 strain, at 50.0 µM, active compounds read high
Procedure, shortened: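 Growth inhibition, relative to vehicle-treated controls, is the read-out. The test organism is a yeast strain with defined genetic alterations, cln2 rad14.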

[5] = NCI Yeast Anticancer Drug Screen. Data for the bub3 strain (AID 167); settings: S. cerevisiae bub3 mutant strain, at 50.0 µM, active compounds read high
Procedure, shortened: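 Part of a panel of yeast mutants defective in DNA damage repair or cell cycle regulation. Each strain is grown with compound, and inhibition is calculated relative to solvent-treated cultures.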

[6] = NCI Yeast Anticancer Drug Screen. Data for the mlh1 rad18 strain (AID 175); settings: S. cerevisiae mlh1 rad18 strain growth inhibition; at 50.0 µM; active compounds read high
Procedure, shortened: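 Cells of a genetically altered yeast strain, deficient in DNA damage repair, were treated with compound. Their growth was then compared with that of vehicle-treated cultures to give inhibition.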

## O=[N+]([O-])c1cccc(CC(=S)N2CCOCC2)c1
[1]
  growth inhibition: 14.4%
[2]
  growth inhibition: -3.8%
[3]
  growth inhibition: -8.9%
[4]
  growth inhibition: -39.8%
[5]
  growth inhibition: -2.3%
[6]
  growth inhibition: 6.6%

## Cc1ccccc1NC(=O)C(=O)Cc1nc2ccccc2s1
[1]
  growth inhibition: 14.8%
[2]
  growth inhibition: -8.7%
[3]
  growth inhibition: -1.5%
[4]
  growth inhibition: 11.8%
[5]
  growth inhibition: 9.15%
[6]
  growth inhibition: 20.4%

## C[N+](C)(C)CCc1ccc2ccccc2c1
[1]
  growth inhibition: 12.2%
[2]
  growth inhibition: 11.8%
[3]
  growth inhibition: 9.35%
[4]
  growth inhibition: 0.1%
[5]
  growth inhibition: 5.7%
[6]
  growth inhibition: 12.8%

## COc1ccc(C)cc1CC(=O)O
[1]
  growth inhibition: 7.5%
[2]
  growth inhibition: 3.05%
[3]
  growth inhibition: -21.4%
[4]
  growth inhibition: 4.1%
[5]
  growth inhibition: 6.25%
[6]
  growth inhibition: -9.2%

## CCSC(=S)S
[1]
  growth inhibition: -0.35%
[2]
  growth inhibition: -23%
[3]
  growth inhibition: -12.2%
[4]
  growth inhibition: 7.15%
[5]
  growth inhibition: 0.25%
[6]
  growth inhibition: -0.3%

## O=c1onc2n1-c1cc(Cl)ccc1C(=S)N1CSCC21 (stereo unspecified)
[1]
  growth inhibition: 1%
[2]
  growth inhibition: 8.15%
[3]
  growth inhibition: 13.5%
[4]
  growth inhibition: 5.4%
[5]
  growth inhibition: 2.5%
[6]
  growth inhibition: 11.6%

## NS(=O)(=O)c1ccc(NC(=O)CC(=O)c2ccccc2)cc1
[1]
  growth inhibition: -57.4%
[2]
  growth inhibition: -32.7%
[3]
  growth inhibition: -36%
[4]
  growth inhibition: 0.35%
[5]
  growth inhibition: -25.6%
[6]
  growth inhibition: -38%

## COC(=O)/C=C/c1ccc(OC)c(OC)c1
[1]
  growth inhibition: 22.3%
[2]
  growth inhibition: 0.4%
[3]
  growth inhibition: 13.6%
[4]
  growth inhibition: -2.2%
[5]
  growth inhibition: 64.5%
[6]
  growth inhibition: 50%

## O=C(O)CC1=C(c2ccccc2)C(O)(c2ccccc2)CC1=O (stereo unspecified)
[1]
  growth inhibition: 4.75%
[2]
  growth inhibition: 15.3%
[3]
  growth inhibition: 7.05%
[4]
  growth inhibition: -27.9%
[5]
  growth inhibition: 11.2%
[6]
  growth inhibition: -11.1%

## CCCCCCCCCCCCCCCC(=O)N(CCCC)CCCC
[1]
  growth inhibition: 3.55%
[2]
  growth inhibition: 5.7%
[3]
  growth inhibition: -4.05%
[4]
  growth inhibition: 11.9%
[5]
  growth inhibition: 3.4%
[6]
  growth inhibition: 8.85%

## NNC(=O)CNc1cccc(Br)c1
[1]
  growth inhibition: -16.1%
[2]
  growth inhibition: -24.6%
[3]
  growth inhibition: -6.1%
[4]
  growth inhibition: 16.9%
[5]
  growth inhibition: -32.4%
[6]
  growth inhibition: -11.4%

## O=S1(=O)C(c2ccccc2)C(N2CCCCC2)C1C1CC2c3ccccc3C1c1ccccc12 (stereo unspecified)
[1]
  growth inhibition: 19.5%
[2]
  growth inhibition: 32.6%
[3]
  growth inhibition: 2.9%
[4]
  growth inhibition: -28%
[5]
  growth inhibition: 28.9%
[6]
  growth inhibition: 30.2%

## O=C(O)c1cc(C(=O)O)nc(C(=O)O)c1
[1]
  growth inhibition: -23.9%
[2]
  growth inhibition: -12.1%
[3]
  growth inhibition: -16.1%
[4]
  growth inhibition: -29.9%
[5]
  growth inhibition: 5.7%
[6]
  growth inhibition: -0.6%

## CCOC(=O)/C(C#N)=C/N=c1ccccn1C
[1]
  growth inhibition: 5.1%
[2]
  growth inhibition: -7.95%
[3]
  growth inhibition: -1.3%
[4]
  growth inhibition: -25.1%
[5]
  growth inhibition: -6.6%
[6]
  growth inhibition: -4.5%

## COc1cc(C2c3cc4c(cc3[C@@H](OC3OC5CO[C@@H](C)OC5C(O)C3O)[C@H]3COC(=O)C23)OCO4)cc(OC)c1OC (stereo partly specified)
[1]
  growth inhibition: 2.4%
[2]
  growth inhibition: -36.1%
[3]
  growth inhibition: -21.9%
[4]
  growth inhibition: 12.4%
[5]
  growth inhibition: -16.7%
[6]
  growth inhibition: -83.5%

## O=C(Oc1ccn(C2OC(CO)C(O)C2O)c(=O)c1)C12CC3CC(CC(C3)C1)C2 (stereo unspecified)
[1]
  growth inhibition: 36.1%
[2]
  growth inhibition: 11.6%
[3]
  growth inhibition: 25.2%
[4]
  growth inhibition: 25.4%
[5]
  growth inhibition: 0.95%
[6]
  growth inhibition: 36.2%

## CC(=O)N[C@H](CO)[C@H](O)c1ccc([N+](=O)[O-])cc1
[1]
  growth inhibition: -12.2%
[2]
  growth inhibition: 10.1%
[3]
  growth inhibition: 9%
[4]
  growth inhibition: -47.6%
[5]
  growth inhibition: 16.1%
[6]
  growth inhibition: 19.6%

## CCCO[C@@H]1[C@@H](OC(C)=O)[C@@H](OC(C)=O)C(C)(C)/C=C/[C@H](C)C(=O)[C@@]2(OC(C)=O)C[C@@](C)(OC(C)=O)[C@H](OC(C)=O)[C@@H]2[C@H]2OC(=O)CC[C@@]12OC(=O)c1ccccc1
[1]
  growth inhibition: -14.7%
[2]
  growth inhibition: -24.2%
[3]
  growth inhibition: -56.5%
[4]
  growth inhibition: -16.1%
[5]
  growth inhibition: -48.8%
[6]
  growth inhibition: -29.1%

## CC(=O)Nc1cccc(Cc2ccccc2)c1
[1]
  growth inhibition: 14.3%
[2]
  growth inhibition: -14.4%
[3]
  growth inhibition: 1.05%
[4]
  growth inhibition: -67.2%
[5]
  growth inhibition: -6.3%
[6]
  growth inhibition: -4.6%

## CC1(C)OC1(C(=O)C=[N+]=[N-])c1ccccc1 (stereo unspecified)
[1]
  growth inhibition: -14.8%
[2]
  growth inhibition: -17.8%
[3]
  growth inhibition: -23.9%
[4]
  growth inhibition: -15.8%
[5]
  growth inhibition: -13.6%
[6]
  growth inhibition: -29.4%

## COc1nc2n[nH]nc2c(=O)n1C
[1]
  growth inhibition: -5.75%
[2]
  growth inhibition: -10.8%
[3]
  growth inhibition: -13.1%
[4]
  growth inhibition: 13.7%
[5]
  growth inhibition: -5.1%
[6]
  growth inhibition: -21.6%

## COc1ccc2ccc3cccnc3c2n1
[1]
  growth inhibition: 45.2%
[2]
  growth inhibition: 22.1%
[3]
  growth inhibition: 40.9%
[4]
  growth inhibition: -2.35%
[5]
  growth inhibition: 26.2%
[6]
  growth inhibition: 2%

## NC(CS)C(=O)NCCNCCNc1ccc(NCCNCCNC(=O)C(N)CS)c2c1C(=O)c1c(O)ccc(O)c1C2=O (stereo unspecified)
[1]
  growth inhibition: -30.4%
[2]
  growth inhibition: -12.4%
[3]
  growth inhibition: 2.1%
[4]
  growth inhibition: -0.85%
[5]
  growth inhibition: -10.5%
[6]
  growth inhibition: -12.7%

## C=Cn1c2ccccc2c2ccccc21
[1]
  growth inhibition: 46.9%
[2]
  growth inhibition: 18.9%
[3]
  growth inhibition: 26.9%
[4]
  growth inhibition: 15.2%
[5]
  growth inhibition: -6.75%
[6]
  growth inhibition: -0.55%

## C=CCCCCCCCCC(=O)N/N=C/c1ccc(NC(C)=O)cc1
[1]
  growth inhibition: 10.2%
[2]
  growth inhibition: 6.55%
[3]
  growth inhibition: 7.1%
[4]
  growth inhibition: 3%
[5]
  growth inhibition: 11.8%
[6]
  growth inhibition: 7.1%

## NNC(=O)c1csnn1
[1]
  growth inhibition: -24.6%
[2]
  growth inhibition: -22.6%
[3]
  growth inhibition: -24.5%
[4]
  growth inhibition: -25.4%
[5]
  growth inhibition: -23.6%
[6]
  growth inhibition: -7%

## CC(C)C(C(=O)O)C(=O)O
[1]
  growth inhibition: 3.55%
[2]
  growth inhibition: 10.5%
[3]
  growth inhibition: 4.75%
[4]
  growth inhibition: 1.25%
[5]
  growth inhibition: 3.9%
[6]
  growth inhibition: 19.1%

## CC(=Nc1cccc2ccccc12)c1c(O)cc(C)oc1=O
[1]
  growth inhibition: 20.4%
[2]
  growth inhibition: 12.2%
[3]
  growth inhibition: 15.2%
[4]
  growth inhibition: 20.9%
[5]
  growth inhibition: 16.1%
[6]
  growth inhibition: 14.1%

## CCCCCCC1CCC(=O)CC1
[1]
  growth inhibition: 31.9%
[2]
  growth inhibition: 4.3%
[3]
  growth inhibition: -14.6%
[4]
  growth inhibition: -10.1%
[5]
  growth inhibition: -7.3%
[6]
  growth inhibition: 34.5%

## S=C(NCc1ccco1)Nc1ccccc1Cl
[1]
  growth inhibition: 5.5%
[2]
  growth inhibition: -4.1%
[3]
  growth inhibition: 16.2%
[4]
  growth inhibition: 4.5%
[5]
  growth inhibition: 4.4%
[6]
  growth inhibition: 1.2%

## CCOCC1c2ccccc2CCN1Cc1c[nH]c2ccccc12 (stereo unspecified)
[1]
  growth inhibition: 9.65%
[2]
  growth inhibition: -21.2%
[3]
  growth inhibition: -2.85%
[4]
  growth inhibition: -5.15%
[5]
  growth inhibition: 0.6%
[6]
  growth inhibition: -4.55%

## O=N/C(=C(\c1ccccc1)N1CCOCC1)c1ccccc1
[1]
  growth inhibition: -10.2%
[2]
  growth inhibition: 11.8%
[3]
  growth inhibition: 9.6%
[4]
  growth inhibition: -2.45%
[5]
  growth inhibition: -20.6%
[6]
  growth inhibition: 6.45%

## CC(=O)OCC(OC(C)=O)C(OC(C)=O)C(/C=C/N=[N+]([O-])c1ccccc1)OC(C)=O (stereo unspecified)
[1]
  growth inhibition: 49%
[2]
  growth inhibition: 31.5%
[3]
  growth inhibition: 45.5%
[4]
  growth inhibition: 42.6%
[5]
  growth inhibition: 48.6%
[6]
  growth inhibition: 44.9%

## COc1ccc(S(=O)(=O)O)cc1N
[1]
  growth inhibition: -21.2%
[2]
  growth inhibition: -15.9%
[3]
  growth inhibition: -13.5%
[4]
  growth inhibition: -5.15%
[5]
  growth inhibition: -11.9%
[6]
  growth inhibition: -3.95%

## CCCCCCCCCCC#N
[1]
  growth inhibition: 15.2%
[2]
  growth inhibition: -8.4%
[3]
  growth inhibition: -5.6%
[4]
  growth inhibition: 14.6%
[5]
  growth inhibition: 9.15%
[6]
  growth inhibition: -17.6%

## O=C1C(=O)N(c2ccc(Cl)cc2Cl)C(=O)C(=O)C1c1nc2ccccc2s1
[1]
  growth inhibition: 43.1%
[2]
  growth inhibition: 29.7%
[3]
  growth inhibition: 4%
[4]
  growth inhibition: 24.2%
[5]
  growth inhibition: 25.6%
[6]
  growth inhibition: 29%

## COc1ccc(C(=O)/C(Br)=C\C(=O)O)cc1
[1]
  growth inhibition: 16.8%
[2]
  growth inhibition: 24.4%
[3]
  growth inhibition: 5.4%
[4]
  growth inhibition: 28.6%
[5]
  growth inhibition: 23.9%
[6]
  growth inhibition: 7%

## COc1cc2c(C)cc(O)cc2c2cc(O)c(C)cc12
[1]
  growth inhibition: 22.6%
[2]
  growth inhibition: -1.55%
[3]
  growth inhibition: -10.3%
[4]
  growth inhibition: -5.9%
[5]
  growth inhibition: -9.9%
[6]
  growth inhibition: 91.8% (active)

## COC(=O)c1ccc(F)cc1
[1]
  growth inhibition: -53.9%
[2]
  growth inhibition: -25.9%
[3]
  growth inhibition: -25.5%
[4]
  growth inhibition: -1.45%
[5]
  growth inhibition: -51.6%
[6]
  growth inhibition: -46.3%

## Cc1cc(=O)n(-c2ccc([N+](=O)[O-])cc2)c(C)c1C(=O)O
[1]
  growth inhibition: 3.25%
[2]
  growth inhibition: -2.4%
[3]
  growth inhibition: 4.85%
[4]
  growth inhibition: -0.15%
[5]
  growth inhibition: 7.9%
[6]
  growth inhibition: -1.65%

## O=C1O[C@H]2C3C4CCC(C4[C@@H]2I)[C@H]13 (stereo partly specified)
[1]
  growth inhibition: -13.7%
[2]
  growth inhibition: -13.8%
[3]
  growth inhibition: -9.1%
[4]
  growth inhibition: 19.9%
[5]
  growth inhibition: 14.1%
[6]
  growth inhibition: 16.6%
